The list is not random: actives were taken first. Their share in the collection is about 2.4%.
GLS inh = inhibitors of human glutaminase (GLS); GLS enzymatic activity, qHTS titration; 410,000 compounds, 0.21% hits; Potency, µM (highest dose often 45.5 µM), without a hit: at the top dose activity change, negative = inhibition, most hits filed as inhibitors; O94925; also: potency is read from the fitted curve at half-maximal effect; % is scaled to controls: 0 for no effect and ±100 for the full control effect
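Read-out is an Amplex red fluorescence increase coupled through glutamate oxidase and HRP, measured before and after 30 min room-temperature incubation. hKGA is in 45 mM KH2PO4 (pH 8.2) with 0.02% Tween-20; glutamine added as 1mM solution.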
Pol kappa inh-1 = DNA polymerase kappa (human) inhibition | Q9UBT6 | purified Pol kappa, fluorescent DNA synthesis assay, 10 min | Potency, µM (series often up to 107 µM), inactives show top-dose activity, negative = inhibition, actives largely listed as inhibitors | 400,000 compounds, 0.53% hits; also: potency is read from the fitted curve at half-maximal effect; % is scaled to controls: 0 for no effect and ±100 for the full control effect
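Readout: fluorescence, taken kinetically at 0 and 10 min. Conditions: 10 nM Pol kappa, 15 min RT compound preincubation, 50 nM substrate final. Controls: enzyme-free buffer wells.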
APEX1 inh = APE1 (human) endonuclease inhibition | 350,000 compounds, 0.35% hits | P27695 | recombinant APE1, TAMRA/BHQ-2 abasic DNA cleavage fluorescence | Potency, µM (titrated, usually from 65.8 µM), without a hit: top-dose activity change, negative = inhibition, hits mostly inhibitors;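 also: potency is read from the fitted curve at half-maximal effect; plate controls were vehicle for no effect and reference inhibitor for full effect; nearly all actives have a fitted effect of over 55% in size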
Target sequence (P27695 whole entry, looked up): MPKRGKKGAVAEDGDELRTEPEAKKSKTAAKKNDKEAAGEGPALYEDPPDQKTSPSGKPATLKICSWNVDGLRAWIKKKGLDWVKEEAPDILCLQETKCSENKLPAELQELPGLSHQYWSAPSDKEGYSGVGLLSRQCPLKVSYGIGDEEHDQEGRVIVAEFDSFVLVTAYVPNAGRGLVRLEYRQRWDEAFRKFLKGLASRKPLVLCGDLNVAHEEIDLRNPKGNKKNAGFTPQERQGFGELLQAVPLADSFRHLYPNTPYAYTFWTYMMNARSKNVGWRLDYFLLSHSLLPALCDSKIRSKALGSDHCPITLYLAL
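APE1 at 0.75 nM final was preincubated with compound 15 min at room temperature, then 50 nM double-stranded THF abasic-site substrate (5'-TAMRA/3'-BHQ-2) was added. Fluorescence (ex 525/em 598 nm) was read kinetically; third-minus-first read gave activity.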
Pol eta inh-1 = DNA polymerase eta (human) inhibition | Q9Y253 | Potency, µM (doses to about 114 µM), inactives show top-dose activity change, negative = inhibition, hits mostly inhibitors | 390,000 compounds, 1.2% hits | recombinant Pol eta, fluorescent DNA replication assay | AID 588591; also: potency is read from the fitted curve at half-maximal effect; % is scaled to controls: 0 for no effect and ±100 for the full control effect
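Fluorescent replication assay: 50 nM final substrate added after a 15 min room-temperature compound preincubation with 10 nM enzyme. Signal taken at 0 min and again at 10 min.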
POLI inh = DNA polymerase iota (human) inhibition | Q9UNA4 | Pol iota fluorescent replication assay, 10 min | Potency, µM (doses to about 115 µM), for the others: top-dose activity, negative = inhibition, most hits filed as inhibitors | 390,000 compounds, 1% hits; also: potency is read from the fitted curve at half-maximal effect
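Pol iota at 10 nM preincubated 15 min with compounds at room temperature; reaction started with fluorescent substrate, 50 nM final. Fluorescence read kinetically at 0 and 10 min; buffer-only wells as negative control.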
POLB inh = inhibitors of human DNA polymerase beta; P06746; Pol beta primer extension/strand displacement, fluorescence kinetic; Potency, µM (series often up to 114 µM), for inactives: at the top dose activity change, negative = inhibition, usual class: inhibitors; 340,000 compounds, 1.3% hits; also: potency is read from the fitted curve at half-maximal effect; % is scaled to controls: 0 for no effect and ±100 for the full control effect
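Reaction started by 50 nM substrate onto compound-treated Pol beta (10 nM, 15 min preincubation, room temperature); plates read at 0 min and 10 min. Normalized concentration-effect data fitted by four-parameter Hill equation.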
GALK confirm = galactokinase (human) inhibition, confirmation. shares compounds with Pol eta inh-1. purified GALK, Kinase-Glo ATP depletion luminescence. Potency, µM (top dose mostly 115 µM), for the others: at the top dose activity, negative = inhibition, hits mostly inhibitors. 150 compounds, 70% hits. AID 2015
GALK redox cs = generates H2O2 by redox cycling, flagging GALK artifacts | shares compounds with Pol eta inh-1 | Phenol red-HRP H2O2 redox cycling, absorbance 600 nm | Potency, µM (titrated, usually from 115 µM), for the others: top-dose activity change, negative = H2O2 signal, most hits filed as inhibitors | 150 compounds, 40% hits
HEK293 tox = HEK-293 cytotoxicity, GALK inhibitor secondary | AID 2547 | 170 compounds, 10% hits | Potency, µM (top dose mostly 46.1 µM), for the others: at the highest dose activity change, negative = cytotoxicity, actives largely listed as inhibitors | HEK-293 viability, ATP luminescence (CellTiter-Glo), 24/48 h | shares compounds with Pol eta inh-1; also: potency is read from the fitted curve at half-maximal effect; % is scaled to controls: 0 for no effect and ±100 for the full control effect
Pol kappa inh-2 = confirmation of human DNA polymerase kappa inhibitors | shares compounds with Pol eta inh-1 | AID 720501 | purified Pol-kappa, fluorescent strand-displacement substrate | 920 compounds, 76% hits | Potency, µM, usual class: inhibitors; also: potency is read from the fitted curve at half-maximal effect
Pol eta inh-2 = confirmation of human DNA polymerase eta inhibitors; Pol eta primer extension, TAMRA/BHQ fluorescence, 10 min; Potency, µM, hits mostly inhibitors; shares compounds with Pol eta inh-1; 2,600 compounds, 64% hits; AID 720502; also: potency is read from the fitted curve at half-maximal effect
Numbers without * were called inactive; ? = inconclusive; . = not tested or not shown; [ ] = remark or other dose. Calls follow the shape of the dose curve; as a rule, active = well fitted curve in the direction sought with a large enough effect; inconclusive = small, poorly fitted or top-dose-only effect, or another doubt; inactive = no such curve, though single readings can be large; an effect the other way counts as inactive or inconclusive.

SMILES	GLS inh	Pol kappa inh-1	APEX1 inh	Pol eta inh-1	POLI inh	POLB inh	Pol eta inh-2	others
Cc1nc(N2CCCC2)ncc1C(=O)Nc1ccc(OC(F)(F)F)cc1	-9%	-2%[60.1 µM]	.	.	7%	-21%	.
Cc1ccc2c(c1)c(=O)c1ccccc1n2CCCC(=O)Nc1ccc(Cl)cc1C	-8%	2%	.	89µM*	-12%	?	.	Pol kappa inh-2=?
O=C(NCCc1ccccc1)c1ccc(=O)oc1	-18%	-10%	0%	-5%	8%	19%	.
O=C(NCCO)c1cccc(-c2cccc3nncn23)c1	3%	.	.	.	.	.	.
O=C1NC(Cc2ccccc2)C(=O)N1Cc1ccccc1 (stereo unspecified)	2%	-5%	.	-11%	26%	.	.
COc1ccc(/C=C/C(=O)NCC(=O)N=Nc2c(O)[nH]c3ccc([N+](=O)[O-])cc23)cc1	2%	-6%	?	35µM*	34%	50µM*	.	Pol kappa inh-2=84*
CCc1ccc2oc(C(=O)Nc3nc(-c4ccc(F)cc4)ns3)c(C)c2c1	-5%	7%	.	7%	-4%	19%	.
COc1ccc2nc(-c3ccccc3)[nH]c2c1	9%	-20%	-4%	-8%	16%	2%	.
Oc1c(Br)cc(C=Nc2ccc3nc(-c4ccccc4)[nH]c3c2)c(O)c1Br	?	50µM*	11%	14µM*	?	?	30*	Pol kappa inh-2=9.5*
O=c1[nH][nH]c2cc(=O)n(-c3ccc(Cl)cc3)nc12	0%	79µM*	?	?	?	?	?	Pol kappa inh-2=17*
O=C(COc1ccccc1)NCC(=O)Nc1ccc(S(=O)(=O)NCc2ccco2)cc1	1%	-10%	-2%	?	18%	5%	.
COc1ccccc1C(=O)N/C(=C/c1ccco1)C(=O)Nc1cccc(C(=O)O)c1	46%	45µM*	20%[12.4 µM]	20µM*	?	?	76*	Pol kappa inh-2=34*
Cc1ccc(C)c(/C=C/C(=O)c2ccccc(=O)c2O)c1	1%	-6%	-9%	?	?	?	.
COc1cc(NC(=O)CSc2nc3[nH]ncc3c(=O)n2-c2ccc(Cl)cc2)cc(OC)c1	-5%	-2%	8%	-12%	26%	3%	.
COc1ccccc1NC(=O)C(=N\O)/C(C)=N/O	55%	?	22µM*	14µM*	?	45µM*	85*
Cc1ccc(-n2[nH]c(C)c(/C=N/Nc3ccc([N+](=O)[O-])cc3[N+](=O)[O-])c2=O)cc1C	19%	-21%	1%	20µM*	?	-9%	?
